Measured values from PubChem BioAssay (NCATS).
Records with an inconclusive call do not appear. Calls of active or inactive are those of the source. Unless noted, calls follow the shape of the dose curve; as a rule, active = well fitted curve in the direction sought with a large enough effect; inconclusive = small, poorly fitted or top-dose-only effect, or another doubt; inactive = no such curve, though single readings can be large; an effect the other way counts as inactive or inconclusive.

Experiments:
[1] = target: Cytochrome P450 2C9 (Homo sapiens) (UniProt P11712); experiment: Cytochrome P450 family 2 subfamily C member 9 (CYP2C9) small molecule antagonists: luciferase biochemical (cell-free) qHTS assay (AID 1645842; active = well fitted curve in the direction sought with a large enough effect in the repeat runs; an effect the other way counts as inactive or inconclusive; also: nearly all actives have a fitted effect of over 55% in size)
Sequence of Cytochrome P450 2C9 (Homo sapiens) (P11712 whole entry, looked up): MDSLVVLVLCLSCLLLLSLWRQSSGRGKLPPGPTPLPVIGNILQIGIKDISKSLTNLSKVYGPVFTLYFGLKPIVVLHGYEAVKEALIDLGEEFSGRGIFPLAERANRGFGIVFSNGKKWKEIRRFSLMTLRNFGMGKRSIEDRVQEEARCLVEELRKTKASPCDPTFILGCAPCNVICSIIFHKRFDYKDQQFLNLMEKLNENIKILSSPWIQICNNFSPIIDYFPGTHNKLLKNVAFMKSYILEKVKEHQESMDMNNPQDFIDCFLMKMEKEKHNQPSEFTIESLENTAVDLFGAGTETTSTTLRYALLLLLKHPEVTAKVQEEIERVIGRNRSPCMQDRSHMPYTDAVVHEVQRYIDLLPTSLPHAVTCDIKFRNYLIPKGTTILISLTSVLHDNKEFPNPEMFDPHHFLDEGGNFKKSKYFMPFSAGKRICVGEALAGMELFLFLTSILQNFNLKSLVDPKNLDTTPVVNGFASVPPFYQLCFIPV
Outline: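 P450-Glo CYP2C9 system: proluciferin substrate with enzyme in mix containing 0.4% BSA, 10 min at room temperature, then NADPH regeneration solution added and incubated 1 h at 37C. Detection reagent stopped reaction; luminescence read after 20 min as RLU.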

[2] = Primary qHTS for inhibitors of nuclear receptor binding SET domain protein 2 (NSD2) in an isogenic RCH-ACV NSD2 p.E1099K mutant (9B) (AID 1645876); also: nearly all actives have a fitted effect of over 70% in size
[3] = Primary qHTS for inhibitors of nuclear receptor binding SET domain protein 2 (NSD2) in an RCH-ACV wild type WT cells (2C) (AID 1645877); also: nearly all actives have a fitted effect of over 70% in size
Potency is read from the fitted curve at half-maximal effect.

For `CCN(CC)C(=O)C(c1ccccc1)N1CCN(c2ccc(NC(=O)c3ccccc3-c3cccnc3)cc2F)CC1` (stereo not given), the Potency [1] was 9.52 µM (active), the Potency [2] was “inactive” and the Potency [3] was “inactive”.
In the case of `Oc1ccc(-c2cnc3ccc(NCc4ccco4)nn23)cc1`, the Potency [1] is reported as 0.756 µM (active), the Potency [2] is reported as 1.83 µM (active) and the Potency [3] is reported as 1.83 µM (active).
In the case of `CC(C)S(=O)(=O)c1ccc2nccc(Nc3ccc4scnc4c3)c2c1`, the Potency [1] is reported as 6.74 µM (active), the Potency [2] is reported as 9.34 µM (active) and the Potency [3] is reported as 10.5 µM (active).
With `Cc1csc(N(C(=O)CSc2ccc(-c3ccccc3)nn2)C2CC2)n1` the Potency [1] was 10.7 µM (active), the Potency [2] was “inactive” and the Potency [3] was “inactive”.
In the case of `CC(C)(C)c1ccc(-c2nc3c(N4CCN(Cc5ccc6nccnc6c5)CC4)cccc3[nH]2)cc1`, the Potency [1] is reported as 2.13 µM (active), the Potency [2] is reported as 9.16 µM (active) and the Potency [3] is reported as 11.5 µM (active).
In the case of `Cc1ccc(NC(=O)C(C)C)cc1C1CCN(Cc2ccc(Oc3ccc(F)c(F)c3)cc2)CC1`, the Potency [1] is reported as 9.52 µM (active), the Potency [2] is reported as 12.9 µM (active) and the Potency [3] is reported as 9.16 µM (active).
With `CCOC(=O)c1ccc(OCCC2CCN(c3ccc(C)nn3)CC2)cc1` the Potency [1] was 19 µM (active), the Potency [2] was “inactive” and the Potency [3] was “inactive”.
For `CCn1c(=O)c(-c2ccc(-c3cncs3)cc2Cl)cc2cnc(Nc3ccc(N4CCN(C)CC4)cc3)nc21`, the Potency [1] was 6.01 µM (active), the Potency [2] was 2.31 µM (active) and the Potency [3] was 2.59 µM (active).
With `CC(=O)NCc1cccc(OC[C@@H](O)CNCCc2ccc(NS(=O)(=O)c3ccccc3)cc2)c1` the Potency [1] was 0.674 µM (active), the Potency [2] was “inactive” and the Potency [3] was “inactive”.
For `CCC(C)CNCC(=O)N1CCC2SC=CC2C1COc1cccc(C)c1` (stereo not given), the Potency [1] was 12 µM (active), the Potency [2] was 23 µM (active) and the Potency [3] was 18.3 µM (active).
